Screening results deposited in PubChem BioAssay by National Center for Advancing Translational Sciences (NCATS).
An excerpt weighted towards active compounds, which were near 8% of everything screened.
SW480 rereplic: DNA re-replication induction in SW480 cells; SW480 DNA re-replication, Hoechst DNA content imaging, 48 h; Potency, µM (series often up to 46.1 µM), actives largely listed as activators; 340,000 compounds, 1.8% hits; further: nearly all actives have a fitted effect of over 55% in size
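Quantitative HTS format with DMSO vehicle controls; 48 hr drug incubation at 37 C, then 40 min Hoechst staining and scanning imager measurement at 405 nm excitation.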
MCF10A rereplic: inducers of DNA re-replication in MCF 10A breast cells; MCF 10A DNA re-replication, Hoechst nuclear intensity, 48 h; Potency, µM (series often up to 46.1 µM), hits mostly activators; 350,000 compounds, 2.9% hits; further: nearly all actives have a fitted effect of over 50% in size
KB-3-1 cytotox: KB-3-1 parental cell cytotoxicity; KB-3-1 viability, CellTiter-Glo ATP luminescence, 72 h; Potency, µM (doses to about 46.1 µM), most hits filed as cytotoxic; 400,000 compounds, 1.4% hits; AID 1347075; further: nearly all actives have a fitted effect of over 60% in size
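Here the drug-naive KB-3-1 line serves as comparator for MDR sub-line selectivity; cells received compound titrations, 72 h at 37 °C, then CellTiter-Glo readout.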
HT1080NT lethal: kills 2HG-producing HT-1080-NT fibrosarcoma cells. AID 686970. Potency, µM (series often up to 46.1 µM), hits mostly cytotoxic. HT-1080-NT fibrosarcoma viability, CellTiter-Glo ATP luminescence, 48 h. 360,000 compounds, 1.6% hits;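 further: NT is the 2HG producing partner of a matched IDH1 knockdown line; nearly all actives have a fitted effect of over 55% in size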
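750 cells/well, RPMI + 5% FBS; 2 h settle, compound pin-transfer, 48 h at 37 degrees C. CellTiter-Glo 10 min RT, luminescence. Normalized to DMSO and media-only wells.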
HT1080 IDH1KD tx: kills HT-1080 cells with IDH1 knockdown | Potency, µM (series often up to 46.1 µM), usual class: cytotoxic | 360,000 compounds, 2% hits | HT-1080 IDH1 knockdown viability, ATP luminescence, 48 h
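HT-1080-IDH1KD cells (IDH1 knocked down), 750/well in RPMI with 5% FBS, treated with compound 48 h at 37 degrees C. Viability by CellTiter-Glo luminescence, normalised to DMSO and no-cell wells; concentration-response curves classed.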
KB-V1 cytotox: kills drug-selected multidrug resistant KB-V1 cells. Potency, µM (titrated, usually from 46.1 µM), hits mostly cytotoxic. KB-V1 MDR cells viability, CellTiter-Glo, 72 h. AID 1347076. 400,000 compounds, 3.4% hits; further: nearly all actives have a fitted effect of over 60% in size
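Cells of the MDR subline KB-V1 are plated, dosed with compound at multiple concentrations, and incubated 72 h at 37 degrees C; CellTiter-Glo is then added and luminescence read after 10 min.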
A number is an active result; - = inactive; ? = inconclusive; . = no result shown; ! = not confirmed by another sample; [ ] = dose if it differs, or a comment. The call rests on the fitted dose curve; in most records, active means well fitted curve in the direction sought with a large enough effect; inconclusive means small, poorly fitted or top-dose-only effect, or another doubt; inactive means no such curve, though single readings can be large; an effect the other way counts as inactive or inconclusive.

SMILES | SW480 rereplic | MCF10A rereplic | KB-3-1 cytotox | HT1080NT lethal | HT1080 IDH1KD tx | KB-V1 cytotox
O=C(CNC(=O)c1cccs1)NCC(=O)OCC(=O)c1ccc([N+](=O)[O-])cc1 | - | ? | - | - | - | ?
Cc1cccc(N2CCc3c2nc2ccccc2c3N)c1 | - | 14.6µM | ? | - | - | ?
Clc1cccc(N2Cc3ccccc3-n3nncc3C2)c1 | . | . | - | - | ? | -
Cc1ccc(C)c(NP(=O)(Oc2ccccc2)Oc2ccccc2)c1 | - | 20.6µM | ? | ? | ? | -
COc1ccc(S(=O)(=O)N2Cc3cnnn3-c3ccccc3C2C#N)cc1 (centres undefined) | -[9.22 µM] | - | - | - | - | -
Cc1cc2c(C(F)(F)F)cc(=O)oc2c2c1NCCC2 | ? | - | - | - | - | -
Oc1ccc2c3c1OC1c4[nH]c5ccccc5c4C[C@@]4(O)C(C2)N(CC2CC2)CC[C@]314 (some centres undefined) | - | ? | - | ? | ? | -
C=CCn1c(O)c(C(C)=NCc2ccc3c(c2)OCO3)c(=O)[nH]c1=O | - | ? | - | ? | ? | ?
Cn1cnc([N+](=O)[O-])c1Sc1ccc([N+](=O)[O-])cc1 | - | ? | - | 16.4µM | 20.6µM | -
O=C(N1CCCCCC1)N1CC1 | - | - | - | - | - | -
COc1cc([C@@H]2c3cc4c(cc3[C@@H](OC)[C@H]3COC(=O)[C@H]23)OCO4)cc(OC)c1O | 5.2µM | ? | ? | ? | ? | ?
CC(C)C(NC(=O)C(C(C)C)N(C)C)C(=O)N(C)C(C(=O)N1CCCC1C(=O)N1CCCC1C(=O)NCc1ccccc1)C(C)C (centres undefined) | ? | ? | ? | 0.21µM | ? | 21µM
CCOC(=O)[C@]12Cc3c(cc(OC)c(OC)c3OC)[C@H]1N(C)C(=O)c1cc(OC)ccc12 | . | . | 2.9µM | 15µM | ? | 3.7µM
COc1cc(C2c3cc4c(c(O)c3CC3COC(=O)C32)OCO4)cc(OC)c1O (centres undefined) | . | . | 0.016µM | . | . | 0.18µM
CCCCn1c(=O)c(C(=O)Nc2ccccc2C)c(O)c2ccccc21 | - | - | - | - | - | -
CCOC(=O)[C@]12Cc3ccccc3[C@H]1N(Cc1ccccc1)C(=O)c1ccccc12 | - | - | - | - | - | ?
O=P(N1CCCCCC1)(N1CCCCCC1)N1CC1 | - | - | . | - | - | .
Cc1cc(O)c2c(c1)C(=O)C13C(=C2O)C(=O)[C@H]2[C@@H](O)[C@@H]1[C@H]1[C@H](O)[C@@H]3C(=O)C3=C(O)c4c(O)cc(C)cc4C(=O)C312 (some centres undefined) | - | - | 9.2µM | 0.581µM | 5.17µM | -
CN(C)C(=O)Oc1ccc(Cl)c2cccnc12 | - | - | - | - | - | -
CCC(=Nc1cc(OC)ccc1OC)c1c(O)[nH]c(=O)[nH]c1=O | - | - | 5.8µM | - | - | 2.6µM
COP(=S)(OC)Oc1ccc(S(=O)(=O)N(C)C)cc1 | - | - | . | . | . | .
CCC(=O)OC1(c2ccccc2)CCN(C)CC1C (centres undefined) | - | - | - | - | - | -
CCCCOC(=O)C1=C(N)OC2=C(C(=O)CCC2)[C@]12C(=O)Nc1ccccc12 | - | - | - | - | - | -
CCCNC(=O)c1cc2c(c(-c3cccc(-c4cc5ccccc5o4)c3)n1)[C@@H](CCO)N(C(=O)NC(C)C)C2 | . | . | ? | ? | ? | 18.4µM
O=C(Nc1ccccc1OC(=O)N1CCOCC1)N1CCOCC1 | - | - | - | - | - | -
SMILES | SW480 rereplic | MCF10A rereplic | KB-3-1 cytotox | HT1080NT lethal | HT1080 IDH1KD tx | KB-V1 cytotox
O=C(c1ccccc1)C(Cc1ccccc1)N1CCOCC1 (centres undefined) | - | - | - | - | - | 18µM
CC(C)[C@@]1(NC(=O)[C@@H]2C=C3c4cccc5[nH]cc(c45)C[C@H]3N(C)C2)O[C@@]2(O)[C@@H]3CCCN3C(=O)[C@H](Cc3ccccc3)N2C1=O | ? | - | . | . | . | .
CCOC(=O)[C@]12Cc3cc(C)ccc3[C@H]1N(Cc1ccccc1)C(=O)c1cc(F)c(F)cc12 | . | . | 3.3µM | ? | ? | -
CCC(C)NC(=O)c1c(N)n(CC2CCCO2)c2nc3ccccc3nc12 (centres undefined) | 18.4µM | ? | - | - | - | ?
COc1ccc2c3c1OC1C(=O)CC[C@@]4(O)[C@@H](C2)N(C)CC[C@]314 (some centres undefined) | ? | ? | ? | ? | 20.6µM | -
Cc1ccccc1-c1nc(CS(=O)CC(=O)N2CCC3(CC2)OCCO3)c(C)o1 (centres undefined) | - | - | - | - | - | 13µM
CC(C)CC(CN)CC(=O)O (centres undefined) | - | - | . | . | . | .
COc1ccc(N2C(=O)CS(=O)C(c3ccccc3)C2=O)cc1 (centres undefined) | - | ? | - | - | - | ?
CCC(CC)C(=O)NC1CCSC1=O (centres undefined) | - | - | - | - | - | -
CCOC(=O)[C@]12Cc3cc(OC)ccc3[C@H]1N(C1CCCCC1)C(=O)c1ccccc12 | . | . | 3.3µM | 2.6µM | 2.3µM | 2.3µM
COc1ccc(/C=C/C=C2C(=O)NC(=S)NC2=O)cc1 | 16.4µM | 5.8µM | ? | - | - | ?
CCCC1(CCC)C(=O)NC(=NCc2ccccc2)NC1=O | ? | ? | ? | 14.6µM | ? | -
C=CCn1c(O)c(C(CC)=Nc2cc(OC)ccc2OC)c(=O)[nH]c1=O | - | - | - | - | - | ?
O=C(O)[C@H]1C[C@@H]1[C@H](NP(=O)(c1ccccc1)c1ccccc1)c1ccccc1 | - | - | - | - | - | -
O=C(Nc1c(Cl)cccc1Cl)Oc1cccc2cccnc12 | . | . | ? | 6.5µM | 3.7µM | ?
c1ccc2c(c1)cc1ccc3cccc4ccc2c1c34 | 20.6µM | ? | - | - | - | -
O=P(OC1CCCCC1)(OC1CCCCC1)C(O)c1ccc(Cl)cc1Cl (centres undefined) | ? | -[0.0737 µM] | - | - | - | -
CCN1CCN(Cc2cccnc2)CC1 | - | - | - | - | - | -
CC(=O)Nc1cc(-c2ccc(C(=O)NC3CC3)cc2)cn2c(-c3ccc(F)c(Cl)c3)cnc12 | . | . | - | ? | 18.4µM | ?
O=S(=O)(c1ccc2c(c1)OCCO2)N1CCC(c2nc3ccc(Cl)cc3[nH]2)CC1 | - | ? | - | 11.2µM | 14.1µM | 2.91µM
c1ccc2c(CN3CCCCCC3)c[nH]c2c1 | - | - | 14.6µM | - | - | -
